The other results are listed elsewhere or left out. Records with an inconclusive call do not appear. The source made the active and inactive calls. The call rests on the fitted dose curve.
Molecular target: Alpha-synuclein (Homo sapiens) (UniProt P37840)
Assay: Alpha-synuclein ThS binding assay
Settings: recombinant alpha-synuclein fibrils, ThS fluorescence displacement
Description: NIH Molecular Libraries Screening Centers Network [MLSCN] NIH Chemical Genomics Center [NCGC] MLSCN Grant: 1 X01 MH079825-01 Assay Provider: Jeffrey A. Kuret, Ohio State University NCGC Assay Overview: Lewy body disease is characterized by the appearance of lesions containing alpha-synuclein. The protein components in these lesions can be induced to form filaments under experimentally tractable times when incubated in vitro with anionic inducers such as alkyl sulfate detergents or fatty acids. […] Here we describe the in vitro fibrillization of alpha-synuclein. Alpha-synuclein was induced to form filaments by incubation overnight at 37 C in the presence of arachidonic acid. A commonly used fluorescent probe for cross#nbeta-sheet structure, Thioflavin S (ThS), was also added to the reactions. […] Small molecules capable of ThS displacement or antagonizing fibrillization result in a decrease in ThS fluorescence, allowing determination of binding affinities for molecules screened.
NCGC Assay Protocol Summary The assay was performed in 96-well round bottom opaque plates (VWR, West Chester, PA) in 100 uL final volume. […] Fluorescence (ex = 440 nm; em = 485 nm) was measured after brief shaking (10 s) in a FlexStation plate reader (Molecular Devices, Sunnyvale, CA) operated at sensitivity 10, automatic PMT. […]

Row | SMILES | outcome
1 | O=C(CCCCn1c(=O)[nH]c2ccccc2c1=O)NCc1ccc2c(c1)OCO2 | inactive
